Results: publication PMC4336329 (PLoS ONE, 2015)
Out of some 310,000 compounds screened, about 14,000 (4.5%) showed an effect of 50% or more. The effect is printed as a negative number. The sample as a whole holds a higher share of strong results than the screen did.

The compounds below were run against human ether-à-go-go-related gene (hERG) potassium channel (human, UniProt Q12809) (assay: primary screen, population patch clamp on CHO cells stably expressing hERG; higher = less effect of the substance).
human ether-à-go-go-related gene (hERG) potassium channel, sequence (Q12809 whole entry, looked up): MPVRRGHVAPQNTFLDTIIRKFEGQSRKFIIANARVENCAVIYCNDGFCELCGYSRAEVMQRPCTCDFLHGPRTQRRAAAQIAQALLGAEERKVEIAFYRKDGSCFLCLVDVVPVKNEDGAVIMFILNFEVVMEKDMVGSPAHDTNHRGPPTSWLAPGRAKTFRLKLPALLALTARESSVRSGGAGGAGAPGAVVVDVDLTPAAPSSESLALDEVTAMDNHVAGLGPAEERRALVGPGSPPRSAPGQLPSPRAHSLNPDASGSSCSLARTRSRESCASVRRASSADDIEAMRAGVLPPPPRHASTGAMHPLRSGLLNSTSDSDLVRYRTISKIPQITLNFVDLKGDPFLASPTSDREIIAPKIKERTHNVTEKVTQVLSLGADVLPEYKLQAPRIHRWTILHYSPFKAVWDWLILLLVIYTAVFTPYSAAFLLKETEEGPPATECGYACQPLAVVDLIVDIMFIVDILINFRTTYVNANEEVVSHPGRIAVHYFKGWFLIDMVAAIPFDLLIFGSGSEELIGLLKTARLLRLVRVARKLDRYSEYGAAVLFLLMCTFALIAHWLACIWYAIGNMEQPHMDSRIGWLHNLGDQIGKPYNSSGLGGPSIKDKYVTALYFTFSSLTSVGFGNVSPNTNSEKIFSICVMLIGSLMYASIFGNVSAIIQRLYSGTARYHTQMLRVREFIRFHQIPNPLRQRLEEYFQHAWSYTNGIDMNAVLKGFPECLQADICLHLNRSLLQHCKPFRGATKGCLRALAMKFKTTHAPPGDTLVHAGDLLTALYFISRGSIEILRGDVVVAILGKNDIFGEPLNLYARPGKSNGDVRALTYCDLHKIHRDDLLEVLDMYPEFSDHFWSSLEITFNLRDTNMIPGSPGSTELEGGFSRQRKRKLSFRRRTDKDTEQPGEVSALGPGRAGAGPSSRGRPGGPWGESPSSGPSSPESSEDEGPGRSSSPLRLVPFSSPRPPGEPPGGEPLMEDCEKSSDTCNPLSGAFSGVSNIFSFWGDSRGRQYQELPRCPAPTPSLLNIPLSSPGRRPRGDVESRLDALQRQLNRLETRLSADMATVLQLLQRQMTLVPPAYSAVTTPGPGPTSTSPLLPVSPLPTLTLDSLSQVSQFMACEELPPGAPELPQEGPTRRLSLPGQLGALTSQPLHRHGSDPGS
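Also: peak tail current of the secondary pulse compared with the same well before compound.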

SMILES | hERG current change (%, negative = inhibition) at 10uM
COc1ccc(CNC(=O)C(=O)NCC2CCCO2)cc1 (stereo not drawn) | 9.7%
Cc1ccc(C2=C/C(=C\c3cccnc3)C(=O)O2)cc1 | 30.8%
COc1cccc(C(=O)NCCCn2ccnc2)c1 | 7.29%
CC(=O)N1CCN(c2ccccc2NC(=O)Cc2ccc(Cl)cc2)CC1 | -64.8%
COc1ccc2[nH]cc(C(O)CN3CCC(C(N)=O)CC3)c2c1 (stereo not drawn) | 12%
COc1ccc2oc(=O)c(C(=O)NCC3CCCO3)cc2c1 (stereo not drawn) | 3.67%
O=C(O)C1CC(=O)N(c2ccc(OCc3ccc(Br)cc3)cc2)C1 (stereo not drawn) | 6.71%
N#Cc1ccc(CSc2nnc(-c3cccnc3)n2-c2ccccc2)cc1 | -71.2%
CC(=O)N(Cc1ccccc1)c1ccccc1C(=O)O | 13.1%
COc1ccc(-c2noc(CN(C(=O)c3c(-c4ccccc4Cl)noc3C)C(C)C)n2)cc1 | 14.8%
CCOc1cc(N2CCOCC2)c(OCC)cc1NC(=O)CN1CCc2ccccc2C1 | 2.76%
Cc1ccc(C(=O)N2CCN(c3ccc([N+](=O)[O-])cc3-n3cccc3)CC2)cc1 | -56.4%
O=C(Cc1ccccc1)N1CCC(c2nc(-c3ccc(F)cc3)no2)CC1 | -50.6%
CC(C)n1c2ccccc2c2cc([N+](=O)[O-])ccc21 | 16.1%
COCCC(=O)N1CCC(n2nccc2NC(=O)c2ccccc2C)CC1 | 12.6%
CS(=O)(=O)c1ccc2nc(NC(=O)CN3CCN(Cc4ccccc4)CC3)sc2c1 | -39.8%
CCOC(=O)CSc1ncc(-c2ccccc2)nn1 | -6.58%
O=C(COc1ccccc1Br)N1CCN(C(=O)c2ccco2)CC1 | -31.3%
O=C(Nc1ccc(N2CCOCC2)c(Cl)c1)c1ccccc1F | 3.56%
CCOC(=O)c1cc(NC(=O)COc2ccc([N+](=O)[O-])cc2)cc(C(=O)OCC)c1 | -12.9%
CCCCOc1ccc(C(=O)NCC(=O)N2CCN(C(=O)c3ccco3)CC2)cc1 | -57.4%
NC(=O)c1cc2n(n1)C(C(F)(F)F)CC(c1ccco1)N2 (stereo not drawn) | -7.54%
Cc1cc(C(=O)CSc2nnc(-c3ccc(F)cc3)o2)c(C)n1CC1CCCO1 (stereo not drawn) | -7.13%
COc1ccc(S(=O)(=O)N2CCC(C(=O)NCC3CCCO3)CC2)cc1C (stereo not drawn) | 9.95%

SMILES | hERG current change (%, negative = inhibition) at 10uM
CCOC(=O)Nc1ccc(C(=O)c2ccncc2)cc1 | 14.7%
Nc1nc2ncc(C(=O)c3cc(F)ccc3O)cc2s1 | -0.22%
Cc1ccc2c(c1)C1CN(C)CCC1N2C(=S)Nc1cccnc1 (stereo not drawn) | -14%
CN1Cc2ccccc2CC1CNCc1c(C(=O)N2CCCC2)nc2ccccn12 (stereo not drawn) | -73.5%
CS(=O)(=O)N(CC(=O)NCCC1=CCCCC1)c1cccc([N+](=O)[O-])c1 | -32.4%
CCOC(=O)CSc1nc2ccccc2c(=O)n1CC1CCCC1 | -67.3%
Cc1cc(OC(C)C(=O)NNC(=O)Nc2ccc(F)cc2F)cc(C)c1Cl (stereo not drawn) | 22.3%
c1ccc(CCN2CN=C(Nc3nc4ccccc4s3)NC2)cc1 | -1.49%
COc1ccc(N2CCN(CCN3C(=O)c4ccccc4C3=O)CC2)cc1 | 17.6%
COc1ccc(CCn2c(=N)c(C(=O)NCC3CCCO3)cc3c(=O)n4cccc(C)c4nc32)cc1OC (stereo not drawn) | -80.9%
CC1NC(=O)N(C)[C@@H]2NC(=O)N(C)C(c3ccc([N+](=O)[O-])cc3)[C@@H]12 (stereo partly drawn) | 7.29%
O=C(NCc1cccnc1)Nc1cccc(F)c1 | 7.53%
NNC(=O)c1nc[nH]c1C(=O)Nc1ccccc1 | 24.1%
Cc1ccc(-c2nn3c(C)nnc3c3ccccc23)cc1S(=O)(=O)NCc1ccccc1 | -29.5%
CN(Cc1nc2ccccc2n1C)S(C)(=O)=O | -5.28%
COc1ccc(N(CC(=O)Nc2ccccc2F)S(=O)(=O)c2ccc(OC)c(OC)c2)cc1 | -24.2%
O=C(NCCCN1CCN(Cc2ccccc2)CC1)c1nnc(Cc2c(F)cccc2Cl)o1 | -63.1%
Cc1nn(-c2nnc(NC3CCCCC3)nn2)c(C)c1Br | 10.8%
Cc1cc(Br)c(NC(=O)CN(C)CCOc2ccccc2)c(Br)c1 | -19.5%
CN1CCN(CC(=O)Nc2nc3ccccc3s2)CC1.O=CO | -5.53%
O=C(NCc1cccnc1)/C(=C/c1ccc(Cl)cc1)NC(=O)c1ccccc1 | -68.5%
Cc1cc(C)nc(N2CCC(C(=O)Nc3ccc4c(c3)OCO4)CC2)n1 | -5.31%
O=S(=O)(Nc1nc(-c2ccccc2)cs1)c1cc(Cl)ccc1Cl | 18.3%
O=C(NCCc1ccc(Cl)cc1)C1CCN(c2cnccn2)CC1 | -35.3%

SMILES | hERG current change (%, negative = inhibition) at 10uM
Cc1ccc(CNC(=O)CN2CCN(Cc3ccc(Cl)cc3)C2=O)cc1 | -20.9%
COc1ccc(CN(C(=S)Nc2ccccc2)C2CC(=O)N(c3ccc(F)cc3)C2=O)cc1 (stereo not drawn) | 26.5%
O=C1CCC(=O)N1CC(O)COc1ccccc1 (stereo not drawn) | 4.87%
O=C(O)CCCC(=O)Nc1ccc(Cl)cc1 | 21.6%
CCN(CC)Cc1c(C(=O)N2CCc3ccccc3C2)nc2ccc(Cl)cn12 | -13.1%
O=c1[nH]c(SCc2ccc(Cl)cc2)nc2ccsc12 | -67%
COc1ccc(-c2nnnn2C)cc1S(=O)(=O)NCc1ccccc1 | -13.9%
Cc1ccc(OCC(=O)NCCc2c[nH]c3ccccc23)cc1 | 17.1%
CN(C)CCCNCCCCNC(=O)/C=N/O | 0.266%
Cc1ccc(S(=O)(=O)N(C)c2nc3ccccc3[nH]c2=S)cc1 | 4.41%
CCCCn1c(N)c(N(CC)C(=O)CCNC(=O)NC23CC4CC(CC(C4)C2)C3)c(=O)[nH]c1=O | 8.45%
C/C=C/c1ccc(OCC(=O)Nc2ccc(C(N)=O)cc2)c(OC)c1 | 7.23%
O=C(CNC(=S)N(Cc1ccccc1)Cc1ccccc1F)NCCc1ccccc1 | 3.73%
COc1ccc(-c2nc(N)n[nH]2)cc1OC | 18.9%
N#Cc1ccc(CN2CCN(C(=O)c3cc(Cl)c4c(c3)OCCO4)CC2)cc1 | -67.7%
COc1ccc(-n2nc3c(N4CCC(C(=O)N5CCC(C)CC5)CC4)nnc(C)c3c2C)cc1 | -46.3%
CCc1ccc(NC(=O)C/C(C)=N/NC(=O)COc2ccccc2C)cc1 | -53.2%
CC1(C)CC(=O)c2cnc(NCC3CCCO3)nc2C1 (stereo not drawn) | 7.24%
CCCCOc1ccccc1N1CCN(CCCN2C(=O)C3CCCN3C2=O)CC1.Cl (stereo not drawn) | -56.7%
CSc1ccc2c(c1)C(N1CCN(C)CC1)Cc1ccccc1S2.O=C([O-])/C=C\C(=O)[O-] (stereo not drawn) | -65.2%
CCc1nnc(NC(=O)CSc2nnc(-c3ccoc3C)n2-c2ccc(C)cc2)s1 | -26.4%
CC(=O)c1ccc(OCC(O)CN2CCN(CCO)CC2)cc1.Cl (stereo not drawn) | 9.1%
Cc1ccc(C)c(N2CCN(C(=O)CCS(=O)(=O)c3cccc4nonc34)CC2)c1 | -25.4%
COc1ccccc1CNC(=O)CCS(=O)(=O)Cc1ccc(C)cc1 | 11.3%

SMILES | hERG current change (%, negative = inhibition) at 10uM
COC(=O)CN1C(c2ccc(Cl)cc2)=Nc2ccc(Cl)cc2C1c1ccccc1 (stereo not drawn) | -17.7%
CC1(C)C(=O)N(c2ccccc2Cl)C(=O)c2ccccc21 | -18.2%
CCN(CC)CCCN=Cc1c(O)n(Cc2ccc(F)cc2)c(=O)[nH]c1=O | -33.7%
CCCN(CCC)c1nc(-c2ccccn2)nc2ccccc12 | -74.4%
COc1ccc(OC)c(C(=O)COC(=O)c2c(OC)cccc2OC)c1 | 8.03%
O=C(OCC1OC(n2ccc(=O)[nH]c2=O)C(O)C1OC(=O)c1ccccc1)c1ccccc1 (stereo not drawn) | -67.9%
O=C(O)c1ccc(CSc2nnc(-c3cccnc3)n2-c2ccc(Br)cc2)cc1 | 15.1%
Cc1csc(NC(=O)CSc2nnc(CCNC(=O)c3cccs3)n2C)n1 | 8.1%
CCn1c(=O)n(CC)c2cc(NS(=O)(=O)c3ccccc3)ccc21 | -68.7%
C/C(=N\OCc1ccc(C#N)cc1)c1ccc(S(=O)(=O)N(C)C)cc1 | -52.7%
Cc1cc(=O)n2nc(N3CCCC(C(=O)NCc4cccc(Br)c4)C3)sc2n1 (stereo not drawn) | -30.2%
Nc1c(C(=O)NCc2ccc3c(c2)OCO3)c2nc3ccccc3nc2n1CCCN1CCOCC1 | 1.46%
O=C(N/N=C1\CCS(=O)(=O)c2ccc(F)cc21)c1ccc([N+](=O)[O-])cc1 | -19.6%
CCNS(=O)(=O)c1ccc(CCC(=O)N2CCN(c3cccc(Cl)c3)CC2)cc1 | -32.7%
O=C(COc1ccc(Cl)cc1)NNC(=O)CSc1nncs1 | 8.43%
COc1cccc(C2c3[nH]c4ccccc4c3CCN2Cc2cccc(C)n2)c1 (stereo not drawn) | -26.6%
CCCCNC(=O)c1nn(-c2ccccc2OC)c(=O)c2ccccc12 | -4.46%
COc1ccc(C(=O)CN2CCN(c3ncccn3)CC2)cc1.O=C(O)C(=O)O | 5.13%
CCOn1c(=O)c(-c2ccc(Br)cc2)[n+]([O-])c2ccccc21 | 13.6%
Cc1ccc(SCC(=O)NC(=O)NCCC(C)C)c(C)c1 | -1.09%
Cn1cc(Br)c(C(=O)N/N=C/c2cccc(OC3CSC3)c2)n1 | -2.36%
